High-throughput results: PubChem BioAssay, Broad Institute
C diff HTS – C. difficile growth inhibitors, primary screen, HTS; 0.25% of 86,000 active; AID 1259249, 2017; Clostridium difficile clinical isolate growth, OD600, 24 h; active compounds read low; growth activity, negative = inhibition, % at 16 µg/mL (by protocol);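 active = mean growth activity at or below -80% and every replicate also at or below -80%; inconclusive = mean at or below -80% but some replicate above -80%; inactive = mean growth activity above -80%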;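 note: 0% = DMSO wells and -100% = levofloxacin 16 µg/mL wells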
T cruzi growth-1 – T. cruzi intracellular proliferation inhibitors, primary screen, cell-based, beta-gal Tulahuen parasites, NIH3T3 host, luminescence; T. cruzi beta-gal in NIH3T3, GalScreen luminescence, 90 h; inhibition, % at 8.34 µM; 5.9% of 77,000 active; AID 624255, 2012;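 active = mean inhibition above about 93%, with at least 55% of replicates each passing it, limit read from the data, passing the limit was not always enough; inconclusive = only one of those two conditions holds; inactive = neither condition holds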
Pf Dd2 inh – P. falciparum Dd2 growth inhibitors, primary screen, SYBR Green fluorescence, single dose replicates; 72 h; active compounds read low; activity change, % at 10 µM; 2.3% of 94,000 active; in the data active = activity change below about -80%; inconclusive = no clear call, values can overlap the other calls
T cruzi growth-2 – T. cruzi intracellular proliferation inhibitors, confirmation, cell-based, NIH3T3 host, beta-gal parasite, luminescence, cherry-pick | AID 651739, 2012 | 72% of 5,600 active | inhibition, % at 8.35 µM | T. cruzi beta-gal in NIH3T3, GalScreen luminescence, 90 h | shares compounds with T cruzi growth-1;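 active = mean replicate inhibition above about 95% and at least 55% of replicates individually reaching it, limit read from the data; inconclusive = only one of the two criteria is met; inactive = neither criterion is met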
T cruzi growth-3 – inhibitors of intracellular T. cruzi replication, confirmation, NIH3T3 host cells, beta-gal parasites, cherry-pick, set 2. shares compounds with T cruzi growth-1. T. cruzi beta-gal in NIH3T3, GalScreen luminescence, 90 h. inhibition, % at 2.09 µM. 21% of 5,600 active. AID 651740, 2012;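 active = mean inhibition above about 95%, with at least 55% of replicates also reaching it, limit read from the data; inconclusive = meets just one of the two conditions; inactive = meets neither condition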;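 note: plate controls were neutral control median for no effect and positive control median for full effect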
NIH3T3 tox – cytotoxicity in mouse NIH/3T3 fibroblasts, confirmation, cytotoxicity control for T. cruzi proliferation inhibitor project, cell-based, cherry-pick, single point; shares compounds with T cruzi growth-1; 14% of 5,600 active; cytotoxicity (signal decrease), % at 8.35 µM; NIH/3T3 viability, CellTiter-Glo ATP luminescence, 90 h;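 active = mean signal decrease across replicates above about 35% based on untreated-well scatter, with enough replicates individually passing, limit read from the data; inconclusive = no rule stated though some were filed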;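 note: 0% = median of neutral control wells and 100% = median of positive control wells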
NIH3T3 tox 2 – NIH/3T3 fibroblast cytotoxicity, confirmation, cytotoxicity control, cell-based, cherry-pick, single point, set 2; shares compounds with T cruzi growth-1; NIH/3T3 viability, CellTiter-Glo ATP luminescence, 90 h; inhibition, % at 24.9 µM; 56% of 5,600 active; AID 651744, 2012;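 active = mean loss of cell viability signal at or above a set limit, and enough replicates individually reaching it; inconclusive = meets only the mean limit or only the replicate share; inactive = meets neither condition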;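 note: 0% = median of neutral control wells and 100% = median of positive control wells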
Starred values were filed as active, the others as inactive; ? = inconclusive; · = not tested or not shown. In the library only some 6.7% were active in any assay of this set; here they are far more common.

SMILES	C diff HTS	T cruzi growth-1	Pf Dd2 inh	T cruzi growth-2	T cruzi growth-3	NIH3T3 tox	NIH3T3 tox 2
C[C@@H]1CN([C@H](C)CO)C(=O)c2cccc(NC(=O)CCCCCC(=O)Nc3ccccc3N)c2O[C@@H]1CN(C)Cc1ccccc1	-5	·	-78	·	·	·	·
CC(C)C#Cc1ccc2c(c1)O[C@@H](CN(C)Cc1ccccn1)[C@H](C)CN([C@H](C)CO)S2(=O)=O	14	76	-44	·	·	·	·
C[C@H](CO)N1C[C@H](C)[C@@H](CN(C)Cc2ccncc2)Oc2cc(-c3ccccc3F)ccc2S1(=O)=O	9	114*	-17	96*	100*	59*	98*
C[C@@H]1CN([C@@H](C)CO)C(=O)c2c(c3ccccc3n2C)-c2ccccc2CO[C@H]1CN(C)S(=O)(=O)c1ccsc1	4	?	-64	108*	54	6	47*
C[C@@H]1CCCCO[C@@H](CN(C)C(=O)Nc2ccc3c(c2)OCO3)[C@@H](C)CN([C@H](C)CO)C(=O)c2cc(NS(=O)(=O)c3ccc(Cl)cc3)ccc2O1	1	14	4	·	·	·	·
COc1ccc(S(=O)(=O)Nc2ccc3c(c2)C(=O)N([C@H](C)CO)C[C@@H](C)[C@H](CN(C)C(=O)Nc2cccc4ccccc24)OCCCC[C@@H](C)O3)cc1	·	87	-32	·	·	·	·
CCc1cnc(N2[C@@H](C#N)[C@H](c3ccc(C#CCC4CCCC4)cc3)[C@@H]2CO)s1	-7	105*	-55	108*	?	-7	12
CO[C@H]1CN(C)C(=O)c2ccc(NC(C)=O)cc2OC[C@@H](C)N(Cc2ccccc2F)C[C@H]1C	·	26	-21	·	·	·	·
C[C@@H]1CN([C@@H](C)CO)C(=O)c2cccc(NS(C)(=O)=O)c2O[C@H]1CN(C)C	-4	-2	-9	·	·	·	·
O=C(C1CC1)N1CCCCN2[C@H](CO)[C@H](c3ccc(C#CC4(O)CCCC4)cc3)[C@H]2C1	-4	30	26	·	·	·	·
CN1CCN(C(=O)C[C@H]2C[C@H]3c4cc(NC(=O)c5ccc6c(c5)OCO6)ccc4O[C@H]3[C@H](CO)O2)CC1	·	-20	2	·	·	·	·
COc1ccc(S(=O)(=O)N2CCCCN3[C@H](CO)[C@@H](c4ccc(C#CC5CC5)cc4)[C@H]3C2)cc1	35	?	-8	107*	106*	25	106*
C[C@H](CO)N1C[C@H](C)[C@@H](CN(C)S(=O)(=O)c2cn(C)cn2)Oc2ccc(NC(=O)Cc3cn(C)c4ccccc34)cc2C1=O	·	51	2	·	·	·	·
CC(C)CC#Cc1ccc2c(c1)O[C@@H](CN(C)Cc1cncnc1)[C@@H](C)CN([C@@H](C)CO)S2(=O)=O	1	70	-18	·	·	·	·
Cc1noc(C)c1S(=O)(=O)Nc1ccc2c(c1)C(=O)N([C@H](C)CO)C[C@H](C)[C@H](CN(C)Cc1ccc(C(=O)Nc3ccccc3N)cc1)O2	8	·	-74	·	·	·	·
N#C[C@@H]1[C@H](c2ccc(C3=CCCC3)cc2)[C@H](CO)N1C(=O)C1CC1	-7	95	5	·	·	·	·
COc1ccc(C#Cc2ccc3c(c2)[C@@H]2[C@@H](CCN2C(=O)C2CCCCC2)[C@@H](CO)N3)cc1	5	101*	-25	101*	86	27	95*
COc1ccc(S(=O)(=O)N(C)C[C@@H]2Oc3ccc(NC(=O)NC(C)C)cc3C(=O)N([C@H](C)CO)C[C@@H]2C)cc1	-2	-20	-18	·	·	·	·
C[C@H]1CN([C@@H](C)CO)S(=O)(=O)c2ccc(C#CCN(C)C)cc2O[C@H]1CN(C)Cc1ccccc1	1	?	-43	105*	64	22	39*
Cc1ccc(S(=O)(=O)Nc2ccc3c(c2)C(=O)N([C@@H](C)CO)C[C@@H](C)[C@H](CN(C)Cc2ccc(C(F)(F)F)cc2)OCCCC[C@@H](C)O3)cc1	2	·	-47	·	·	·	·
C[C@H]1CN([C@@H](C)CO)C(=O)CCCn2nncc2CO[C@@H]1CN(C)Cc1ccc(C(=O)Nc2ccccc2N)cc1	-7	103*	-6	111*	64	24	12
C[C@H](CO)N1C[C@H](C)[C@@H](CN(C)S(C)(=O)=O)Oc2cc(C#Cc3ccc(F)cc3)ccc2S1(=O)=O	1	106*	-16	109*	64	6	52*
COc1ccc2c3c([nH]c2c1)[C@H](CO)N(Cc1ccc(F)cc1)CC31CCN(C)CC1	6	·	-75	·	·	·	·
C[C@H]1CN([C@@H](C)CO)S(=O)(=O)c2ccc(C#Cc3ccccc3F)cc2O[C@H]1CN(C)CC1CCOCC1	2	·	-51	·	·	·	·
C[C@@H]1CCCCO[C@H](CN(C)CC2CCCCC2)[C@H](C)CN([C@@H](C)CO)C(=O)c2cc(NC(=O)NC3CCCCC3)ccc2O1	·	35	-53	·	·	·	·
SMILES	C diff HTS	T cruzi growth-1	Pf Dd2 inh	T cruzi growth-2	T cruzi growth-3	NIH3T3 tox	NIH3T3 tox 2
OC[C@@H]1[C@H](c2ccc(-c3cccnc3)cc2)[C@H]2CN(Cc3ccccn3)CCCCN12	-5	109*	-16	97*	75	4	6
Cc1ccc(S(=O)(=O)N(C)C[C@H]2Oc3ccc(NC(=O)CCN4CCOCC4)cc3C(=O)N([C@H](C)CO)C[C@@H]2C)cc1	-5	2	4	·	·	·	·
C[C@@H]1CCCCO[C@H](CN(C)C(=O)CCC(F)(F)F)[C@H](C)CN([C@H](C)CO)C(=O)c2cc(NS(=O)(=O)c3ccc(F)cc3)ccc2O1	2	·	-55	·	·	·	·
CN1C(=O)c2cc(NS(=O)(=O)c3ccc(F)cc3)ccc2OC[C@@H]2O[C@H](CC(=O)O)CC[C@H]21	-4	103*	1	-22	-6	2	5
C[C@H]1CN([C@@H](C)CO)C(=O)c2cc(NC(=O)Cc3cn(C)c4ccccc34)ccc2O[C@H]1CN(C)CC1CC1	0	26	-5	·	·	·	·
C[C@@H]1CN([C@@H](C)CO)C(=O)c2cc(C#Cc3ccccn3)cnc2O[C@@H]1CN(C)CC1CCCC1	·	38	-8	·	·	·	·
C[C@H]1CN([C@@H](C)CO)C(=O)c2cc(NS(=O)(=O)c3ccc(Cl)cc3)ccc2O[C@@H]1CN(C)Cc1ccc(C(F)(F)F)cc1	29	?	-14	111*	70	23	103*
Cc1ccc(S(=O)(=O)N(C)C[C@@H]2OCCCC[C@H](C)Oc3ccc(NS(=O)(=O)c4cccs4)cc3C(=O)N([C@@H](C)CO)C[C@@H]2C)cc1	·	122*	-57	98*	41	-11	-5
C[C@H](CO)N1C[C@H](C)[C@H](CN(C)S(=O)(=O)c2cccc(F)c2)Oc2ncccc2C1=O	-3	·	-11	·	·	·	·
COc1ccccc1C#Cc1ccc2c(c1)[C@H]1[C@H](CCN1C(=O)c1ccncc1)[C@@H](CO)N2	57	·	-22	·	·	·	·
